Laboratory results taken from PubChem BioAssay (EPA / NIEHS).
Records with an inconclusive call do not appear. Activity calls are given as the source filed them. Rule for the calls: active = hit-call score of the fitted dose curve at least 0.9, where 1 is the maximum; inconclusive = response in the unintended direction; inactive = score below 0.9.

What follows are molecules tested on Cytochrome P450 2B6 (Homo sapiens) (UniProt P20813) (assay: CLD_CYP2B6_6hr: CellzDirect (CLD) Gene Expression Assay for xenobiotic metabolism (CYP2B6) at 6 hours (AID 2283677);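 note: actives raise CYP2B6 transcript above DMSO baseline so AC50 marks an inducer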).
Experimental: CLD_6hr is a cell-based, multiplexed-readout assay that uses hepatocyte, a human liver primary cell, with measurements taken at 6 hours after chemical dosing in a 96-well plate.CLD_CYP2B6_6hr is one of 16 assay component(s) measured or calculated from the CLD_6hr assay. It is designed to make measurements of mRNA induction, a form of inducible reporter, as detected with chemiluminescence signals by Quantitative Nuclease Protection Assay (qNPA) technology.Data from the assay component CLD_CYP2B6_6hr was analyzed at the endpoint, CLD_CYP2B6_6hr, in the positive analysis fitting direction relative to DMSO as the negative control and baseline of activity. Using a type of inducible reporter, gain-of-signal activity can be used to understand changes in the reporter gene as they relate to the gene CYP2B6. Furthermore, this assay endpoint can be referred to as a primary readout. To generalize the intended target to other relatable targets, this assay endpoint is annotated to the cyp intended target family, where subfamily is xenobiotic metabolism.
Human hepatocyte cultures were treated daily for two consecutive days with fresh dosing solutions containing appropriate concentrations of the 320 ToxCast chemicals (chemical identities were blinded to CellzDirect and other ToxCast collaborators), vehicle control (0.2% DMSO), and positive control inducers as summarized in Table 1. Due to the large number of treatment groups and chemicals examined, the ToxCast chemicals were divided into two groups (spanning two independent cultures of hepatocytes from separate donor preparations (Hu778: ToxCast plates 1 and 2; Hu776: ToxCast plates 3 and 4). Each preparation of human hepatocyte cultures was treated with respective vehicle control, medium only control, set of six positive controls/reference chemicals for the five hepatic receptor pathways, and a subset of eight of the ToxCast chemicals (indoxacarb, pyrithiobac-sodium, norflurazon, cyhalofop-butyl, methomyl, thiram, acetochlor, and propiconazole). These replicate data, coupled with internal replicates designed within the blinded ToxCast chemical library, provided additional data to evaluate interindividual differences between hepatocyte preparations and their potential impact on chemical profiles.Cell morphology and integrity were evaluated using phase-contrast microscopy as an indicator of hepatocyte cell health (Tyson & Green, 1987). Cultures for each treatment group (i.e., media, vehicle [0.2% DMSO], positive control inducers [multiple concentrations], and the ToxCast chemicals [multiple concentrations]) were observed and cell morphology was assessed relative to vehicle control cultures at each harvest time point (0, 6, 24, or 48 h). […] Images were evaluated at the conclusion of the study to assess changes in cell integrity and account for the effects of chemical exposure on uncharacteristic changes in concentration-dependent gene expression profiles. The results from these determinations of apparent cytotoxicity were annotated (yes/no) alongside the corresponding qNPA data for reference.At the conclusion of each treatment period, hepatocyte cultures (96-well) were washed with 1 volume of HBSS, lysed by addition of 25 ul ArrayPlate lysis buffer (HTG, Tucson, AZ), and 70 ul/well of Denaturation Oil, denatured by incubation at 95C for 10 min, and frozen at approximately -70C until analysis by nuclease protection assay (qNPA) (Roberts et al., 2007). For qNPA analysis, cell lysates were thawed at 50C for approximately 30 min, qNPA probes were added, and samples were incubated at 95C for 10 min to begin the detection process by denaturing the target RNA, dissociating the duplexes and secondary structure hybridization. At the conclusion of the hybridization period, S1 nuclease reagent was added to each sample to digest all nonprotected nucleotides at 50C for 60-90 min. […]

Compound	AC50	outcome
Clc1ccccc1-c1nnc(-c2ccccc2Cl)nn1	0.4 nM (active)	
COc1cc(OC)nc(NC(=O)NS(=O)(=O)c2cc(NC=O)ccc2C(=O)N(C)C)n1		inactive
CCOCN(C(=O)CCl)c1c(C)cccc1CC	1660 nM (active)	
CCS(=O)(=O)c1cccnc1S(=O)(=O)NC(=O)Nc1nc(OC)cc(OC)n1	11300 nM (active)	
CCCN(CCOc1c(Cl)cc(Cl)cc1Cl)C(=O)n1ccnc1	702 nM (active)	
CC[C@H](C)[C@H]1O[C@]2(C=C[C@@H]1C)C[C@@H]1C[C@@H](C/C=C(\C)[C@@H](O[C@H]3C[C@H](OC)[C@@H](O[C@H]4C[C@H](OC)[C@@H](O)[C@H](C)O4)[C@H](C)O3)[C@@H](C)/C=C/C=C3\CO[C@@H]4[C@H](O)C(C)=C[C@@H](C(=O)O1)[C@]34O)O2 (tested in a mixture with another compound)		inactive
CC(C)(C)C(O)/C(=C\c1ccc(Cl)cc1Cl)n1cncn1 (stereo not given)	733 nM (active)	
O=S(=O)(O)C(F)(F)C(F)(F)C(F)(F)C(F)(F)C(F)(F)C(F)(F)C(F)(F)C(F)(F)F		inactive
CC(C)OC(=O)Nc1cccc(Cl)c1	6860 nM (active)	
OCCOc1ccccc1		inactive
CNC(=O)Oc1ccccc1OC(C)C	3210 nM (active)	
O=[N+]([O-])/N=C1\NCCN1Cc1ccc(Cl)nc1		inactive
CCC(C)(NC(=O)c1cc(Cl)c(C)c(Cl)c1)C(=O)CCl (stereo not given)	3170 nM (active)	
O=C(O)C(F)(F)C(F)(F)C(F)(F)C(F)(F)C(F)(F)C(F)(F)C(F)(F)F		inactive
CNC(=O)/C=C(\C)OP(=O)(OC)OC		inactive
COc1nn(CSP(=S)(OC)OC)c(=O)s1	2940 nM (active)	
COP(=O)(OC)OC=C(Cl)Cl	1890 nM (active)	
CN1CSC(=S)N(C)C1		inactive
ClC1C(Cl)C(Cl)C(Cl)C(Cl)C1Cl (stereo not given)	1430 nM (active)	
CCOC1Oc2ccc(OS(C)(=O)=O)cc2C1(C)C (stereo not given)	2550 nM (active)	

Compound	AC50	outcome
O=C(O)COc1ccc(Cl)cc1Cl	44.8 nM (active)	
C[C@H]1[C@H](c2ccc(Cl)cc2)SC(=O)N1C(=O)NC1CCCCC1	3090 nM (active)	
O=C(O)CCCOc1ccc(Cl)cc1Cl		inactive
O=S1OCC2C(CO1)C1(Cl)C(Cl)=C(Cl)C2(Cl)C1(Cl)Cl (stereo not given)	1240 nM (active)	
O=C(NC(=O)c1c(F)cccc1F)Nc1ccc(OC(F)(F)C(F)OC(F)(F)F)c(Cl)c1 (stereo not given)		inactive
Oc1cc(Cl)ccc1Oc1ccc(Cl)cc1Cl		inactive
CNC(=O)Oc1cccc(N=CN(C)C)c1		inactive
CCc1ccc(C(=O)NN(C(=O)c2cc(C)cc(C)c2)C(C)(C)C)cc1	2090 nM (active)	
CCOc1nc(NC)nc(NC(=O)NS(=O)(=O)c2ccccc2C(=O)OC)n1		inactive
CCCN(CCC)c1c([N+](=O)[O-])cc(C(F)(F)F)cc1[N+](=O)[O-]	1270 nM (active)	
CC(C)(C)C(O)C(Oc1ccc(Cl)cc1)n1cncn1 (stereo not given)	656 nM (active)	
CNC(=O)CSP(=S)(OC)OC	3110 nM (active)	
CCC(C)Nc1c([N+](=O)[O-])cc(C(C)(C)C)cc1[N+](=O)[O-] (stereo not given)	1530 nM (active)	
COP(=S)(OC)Oc1ccc(SC)c(C)c1	4740 nM (active)	
N#Cc1c(Cl)c(Cl)c(Cl)c(C#N)c1Cl	20000 nM (active)	
Cc1[nH]c(=O)n(C(C)(C)C)c(=O)c1Cl		inactive
COP(=S)(OC)Oc1ccc([N+](=O)[O-])cc1	916 nM (active)	
CC(C)N(C(=O)COc1nnc(C(F)(F)F)s1)c1ccc(F)cc1	14700 nM (active)	
CC1(c2ccc(Oc3ccccc3)cc2)OC(=O)N(Nc2ccccc2)C1=O (stereo not given)	1880 nM (active)	
Cc1cc(C)nc(NC(=O)NS(=O)(=O)c2ccccc2C(=O)OC2COC2)n1		inactive
